In the supplement of paper PMC3545927:
This is one part of the list. How many sequences the whole screen found active is unknown.

Biological target: furin, P09958
Assay: furin cleavage Z-score vs untreated control; higher = more cleavage, active = 3.5 or more, inactive = 1 or less, 8 variable residues between constant flanks
Method in brief: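 Purified furin cleaved 8-mer peptides that were fused to a cDNA oligonucleotide and held on magnetic beads by their N-terminus. Each 0.01 ml reaction used a 1:10 enzyme:substrate ratio in 50 mM HEPES pH 7.5 with CaCl2 and NaCl and ran 7.5, 15 or 30 min. Released DNA was adapter-tagged by PCR and sequenced, and read counts gave abundance. The cleavage Z-score came from log counts against furin-free reactions, lowess-adjusted and scaled by median absolute deviation.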

Sequence of furin, P09958 (P09958 whole entry): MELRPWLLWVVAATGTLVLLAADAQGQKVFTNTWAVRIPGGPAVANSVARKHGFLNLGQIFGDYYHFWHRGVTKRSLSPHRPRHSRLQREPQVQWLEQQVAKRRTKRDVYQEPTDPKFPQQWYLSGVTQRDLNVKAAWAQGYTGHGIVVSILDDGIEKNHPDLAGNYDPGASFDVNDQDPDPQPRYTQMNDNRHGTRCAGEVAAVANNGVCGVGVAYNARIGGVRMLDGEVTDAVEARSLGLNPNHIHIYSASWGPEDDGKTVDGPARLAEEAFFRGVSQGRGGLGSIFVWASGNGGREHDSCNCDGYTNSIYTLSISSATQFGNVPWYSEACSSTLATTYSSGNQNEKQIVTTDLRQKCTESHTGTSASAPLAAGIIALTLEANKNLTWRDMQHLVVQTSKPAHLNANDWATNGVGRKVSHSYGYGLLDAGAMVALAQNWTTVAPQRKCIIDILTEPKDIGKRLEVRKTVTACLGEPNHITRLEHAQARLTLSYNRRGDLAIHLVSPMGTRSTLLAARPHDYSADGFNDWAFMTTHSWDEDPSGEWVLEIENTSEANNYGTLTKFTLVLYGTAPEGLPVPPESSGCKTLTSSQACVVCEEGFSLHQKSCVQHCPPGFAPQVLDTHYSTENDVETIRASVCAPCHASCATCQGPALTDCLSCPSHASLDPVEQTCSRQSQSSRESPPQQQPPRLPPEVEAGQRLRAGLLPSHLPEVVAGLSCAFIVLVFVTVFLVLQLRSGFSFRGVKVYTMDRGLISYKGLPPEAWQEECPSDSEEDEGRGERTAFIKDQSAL

Sequence	furin cleavage Z-score (7.5 min)	furin cleavage Z-score (15 min)	furin cleavage Z-score (30 min)
CARGRKSPSKAGNASASA [FS-2673]	-0.571 (inactive)	-0.51 (inactive)	-0.0739 (inactive)
CAGARRSVIGAGNASASA [FS-1983]	-0.924 (inactive)	0.507 (inactive)	-0.671 (inactive)
CAGPSRQNRGAGNASASA [FS-1330]	-0.197 (inactive)	-0.893 (inactive)	-0.697 (inactive)
CAGARRSRRAAGNASASA [FS-422]	7.16 (active)	6.59 (active)	5.19 (active)
CAGVSRSCRAAGNASASA [FS-1005]	3.78 (active)	4.22 (active)	5.16 (active)
CAGPGRPYRAAGNASASA [FS-784]	-0.745 (inactive)	0.68 (inactive)	0.71 (inactive)
CARGRRSPHTAGNASASA [FS-3252]	7.13 (active)	8.09 (active)	6.93 (active)
CARGRRKTGEAGNASASA [FS-3251]	-0.45 (inactive)	-1.86 (inactive)	0.0435 (inactive)
CARGRRDFPEAGNASASA [FS-2021]	1.74	3.62 (active)	3.22
CAMEECSQHIAGNASASA [HC1764]	-0.598 (inactive)	0.0833 (inactive)	0.396 (inactive)
CAMRSPVFTDAGNASASA [HC763]	0.639 (inactive)	-0.615 (inactive)	-0.411 (inactive)
CAFDVVCCSMAGNASASA [HC2107]	-0.364 (inactive)	0.607 (inactive)	-0.057 (inactive)
CAGERPSGMFAGNASASA [HC913]	1.14	-1.35 (inactive)	-0.577 (inactive)
CATTPCSLSWAGNASASA [HC1885]	1.37	1.04	0.14 (inactive)
CARPIRSRRAAGNASASA [FS-1563]	11.5 (active)	11.2 (active)	9.54 (active)
CARGRRSHDPAGNASASA [FS-2674]	0.899 (inactive)	3.42	3.55 (active)
CARGRRGMKDAGNASASA [FS-2394]	0.884 (inactive)	1.5	2.14
CARGRRQKQNAGNASASA [FS-2418]	0.749 (inactive)	0.513 (inactive)	0.917 (inactive)
CARGRRSRRAAGNASASA [FS-1062]	5.6 (active)	4.73 (active)	4.94 (active)
CARGRRQPIPAGNASASA [HC190]	0.155 (inactive)	-0.409 (inactive)	-0.134 (inactive)
CACPAGHAVGAGNASASA [HC746]	-0.805 (inactive)	-1.77 (inactive)	0.00889 (inactive)
CAPLGNWFGCAGNASASA [HC433]	1.65	0.567 (inactive)	1.54
CAVKSRLKRLAGNASASA [FS-890]	9.42 (active)	12 (active)	9.55 (active)
CAIKSLTERLAGNASASA [HC1497]	-0.222 (inactive)	-0.416 (inactive)	-0.246 (inactive)
CAHSSRLKRLAGNASASA [FS-1011]	6.44 (active)	7.96 (active)	7.66 (active)
CADGMEECSQAGNASASA [HC1816]	-0.375 (inactive)	0.927 (inactive)	0.477 (inactive)
CAMSECSQHLAGNASASA [HC1697]	0.222 (inactive)	0.351 (inactive)	1.22
